Results reported in article PMC5540273 (PLoS ONE, 2017).

Tested on: CAMK1B
Settings: concentration: 1 μM, replicates: in singlicate; n = 1
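Note: KINOMEscan kinase panel screen.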

| Structure (SMILES) | %Inh |
| --- | --- |
| COc1cc(Nc2nccc(N3CCC(NS(=O)(=O)c4ccc(NC(C)=O)cc4)CC3)n2)cc(OC)c1OC [GSK1379825] | 35% |
| Cc1cc(-c2ccnc(Nc3cccc(C#N)c3)n2)cc(C)c1O [GSK1440913] | 24% |
| Cc1ccc(C)c(NC(=O)Nc2ccc(C)c(-c3ccc(C(=O)Nc4ccncc4)cc3)c2)c1 [GSK1398473] | 27% |
| CN(C)CCNS(=O)(=O)c1ccc(-c2ccnc3[nH]ccc23)cc1 [GSK977620] | 0% |
| O=C(Nc1n[nH]c2nc(-c3cccc(O)c3)ccc12)C1CC1 [SB-711805] | 0% |
| COc1cccc(C2=C(Nc3cccc(O)c3)C(=O)NC2=O)c1 [SB-390771] | 29% |
| CSc1ccc(NC2=C(c3ccc(Cl)cc3)C(=O)NC2=O)cc1 [SB-317658] | 61% |
| Cc1ccc(O)cc1Nc1ccnc2cc(-c3ccc(CN4CCCCC4)o3)ccc12 [GW557777] | 0% |
| Fc1cc(Cl)ccc1Nc1ccnc2cc(-c3ccc(CN4CCOCC4)o3)ccc12 [GW560109] | 24% |
| COC(=O)Nc1nc2ccc(Oc3ccc(NC(=O)Nc4cc(C(F)(F)F)ccc4F)cc3)cc2[nH]1.Cl [GW654607] | 51% |
| CN(c1ccc(NC(=O)N2CCN(CCCN3CCOCC3)CC2)cc1)c1ccnc(Nc2ccc(CS(C)(=O)=O)cc2)n1.Cl [GW830899] | 0% |
| CCn1c(-c2nonc2N)nc2c(-c3ccccc3)ncc(OCCCN)c21.O=C(O)C(F)(F)F.O=C(O)C(F)(F)F [GSK260205] | 7% |
| COc1cc(Nc2nccc(N3CCC(NC(=O)Nc4ccc5c(c4)OCO5)C3)n2)cc(OC)c1OC (stereo not shown) [GSK1379766] | 34% |
| Cc1ccc(NC(=O)c2ccnc(N3CCCCC3)c2)cc1-c1ccc(C(=O)NCC2CC2)cc1 [GW775610] | 24% |
| COC(=O)Nc1nc2ccc(Oc3ccc(CC(=O)Nc4cc(C(F)(F)F)ccc4F)cc3)cc2[nH]1 [GW680903] | 30% |
| COc1ccc(NC(=O)c2ccoc2)cc1-c1ccc(C(=O)NCC2CC2)cc1 [GW810437] | 19% |
| Cc1cccc(Nc2nc(NCCN)ncc2C(N)=O)c1 [GSK1292139] | 98.1% |
| Cl.N#CCc1ccc(Nc2nccc(Nc3ccc(Oc4ccccc4)cc3)n2)cc1 [GW639905] | 31% |
| Fc1cc(Cl)ccc1Nc1ccnc2cc(-c3ccc(CN4CCSCC4)o3)ccc12 [GW560106] | 10% |

| Structure (SMILES) | %Inh |
| --- | --- |
| NCCC(NC(=O)c1cc(Br)c(-c2ccnc3[nH]ccc23)s1)c1ccccc1.O=C(O)C(F)(F)F.O=C(O)C(F)(F)F (stereo not shown) [GSK1307810] | 52% |
| O=C(O)C(F)(F)F.O=c1[nH]ccc2nc(N[C@@H]3CCNC3)nc(Nc3ccc4c(c3)S(=O)(=O)CC4)c12 [GSK2181306] | 98.7% |
| Cc1ccccc1CC(=O)N1CCc2cc(-c3cn(C)c4ncnc(N)c34)ccc21 [GSK2603346] | 0% |
| CCNC(=O)/C=C/c1n[nH]c2cc(Sc3ccccc3C(=O)NC)ccc12 | 9% |
| Nc1ncc(-c2ccc3nccc(-c4ccncc4)c3c2)cc1S(=O)(=O)N1CCCCC1 [GSK1693850] | 6% |
| CS(=O)(=O)c1cccc(CNc2nc(Nc3ccc4c(c3)CCC(=O)N4)ncc2C(F)(F)F)c1 | 0% |
| COc1ccc(C)c(Nc2ccnc(Nc3ccc(-c4cnc[nH]4)cc3)n2)c1.Cl [GW784041] | 0% |
| O=C(O)C(F)(F)F.O=c1[nH]ccc2nc(N[C@@H]3CCNC3)nc(Nc3cc(Cl)cc(Cl)c3)c12 [GSK2188764] | 100% |
| Cl.Cl.NC(CNC(=O)c1cc(Br)c(-c2ccnc3[nH]ccc23)s1)c1ccccc1 (stereo not shown) [GSK1322949] | 34% |
| COC(=O)Nc1nc2cc(Oc3ccc(NC(=O)Nc4cccc(SC)c4)cc3)ccc2[nH]1.Cl [GW697999] | 0% |
| CCOc1nccc(-c2c(-c3ccc(F)cc3)ncn2C2CCNCC2)n1 [SB-249175] | 31% |
| Cl.Cl.NCC(NC(=O)c1cc(-c2cccnc2)c(-c2ccnc3[nH]ccc23)s1)c1ccccc1 (stereo not shown) [GSK1323434] | 7% |
| Nc1ncnc2scc(-c3ccc(NC(=O)Cc4cc(F)ccc4F)cc3)c12.O=C(O)C(F)(F)F [SB-731254-M] | 0% |
| Cn1cc(-c2ccc3c(c2)CCN3C(=O)Cc2cc(F)cc(C(F)(F)F)c2)c2c(N)ncnc21 [GSK2635225] | 41% |
| COc1cccc2c(-c3ccncc3)c(-c3ccc(F)cc3)nn12 [GW468513] | 0% |
| COc1cccc(NC(=O)NCCNc2ccnc(Nc3ccc(F)cc3)n2)c1 [GSK1379879] | 0% |
| Cn1cc(-c2ccc3c(c2)CCN3C(=O)Cc2cc(F)cc(F)c2F)c2c(N)ncnc21 [GSK2634140] | 7% |
| CN(C)CCOc1ccc(-c2cc(-c3ccc(Cl)c(O)c3)c(-c3ccncc3)[nH]2)cc1.Cl.Cl [SB-684387] | 40% |
